# Screening results (PubChem)
# phage Ecoli inh: E. coli growth loss with phage present; growth absorbance; inhibition, % at 11.9 µM; 360,000 compounds, 0.26% hits; AID 651602; in the data active means inhibition above about 11%
# E coli growth-1: bacterial growth inhibition, counter-screen for AddAB inhibitors; E. coli V3065 growth, OD600 absorbance, 18 h; inhibition, % at 11.9 µM; 330,000 compounds, 0.27% hits; AID 449728;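 active means inhibition above the campaign's mean inhibition across all tested compounds plus 3 SD, cut at about 9.9% in these data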;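 further: uninfected addAB+ strain grown without phage in ampicillin broth; 0% = DMSO wells and 100% = ciprofloxacin 0.95 µg/ml wells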
# Tat export inh: E. coli Tat transport inhibition. E. coli MC4100 TorA-mCherry Tat export, fluorescence. inhibition, % at 10 µM. 340,000 compounds, 0.036% hits. AID 488895;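 active means mean replicate inhibition at least 50% and at least half of replicates individually reaching 50%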;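 further: exported cargo escapes ClpAP degradation while cytoplasmic cargo is degraded and loses fluorescence; 0% = median of neutral control wells and 100% = median of NaSCN control wells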
# E coli growth-2: E. coli growth inhibition | 330,000 compounds, 0.21% hits | Escherichia coli growth, OD600, 23 h; stronger effect = lower value | AID 1053175 | OD600 absorbance (no concentration beside the values);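 active means OD600 absorbance below the run mean of sample wells minus 3.6 SD, in any replicate, cut at about 0.56 in these data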
# AddAB inh: less growth of phage-infected E. coli with AddAB; inhibition, % at 11.9 µM; 330,000 compounds, 0.29% hits; AID 435030; E. coli expressing H. pylori AddAB, absorbance growth; in the data active means inhibition above about 12%;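 further: 0% = vehicle wells of infected cells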
# AddAB conf: confirmation screen: growth loss of phage-infected E. coli expressing H. pylori AddAB. E. coli V3065 expressing H. pylori AddAB, T4 phage, OD; T4 phage with gene 2 nonsense mutations. inhibition, % at 11.9 µM. shares compounds with AddAB inh. 880 compounds, 64% hits;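 active means mean inhibition above a set limit taken from the earlier primary screen, cut at about 13% in these data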;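 further: higher means less bacterial growth since AddAB block lets phage replicate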
# RecBCD counter: AddAB counter-screen: growth loss of RecBCD+ E. coli infected with mutant T4 phage; shares compounds with AddAB inh; E. coli V66 + mutant T4 phage, OD growth; inhibition, % at 11.9 µM; 880 compounds, 73% hits;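 active means mean inhibition above the mean of solvent-only control wells plus 3 SD, cut at about 4% in these data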;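 further: optical density read after an 18 h incubation at 37 °C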
# Bact viability: reduces bacterial viability, AddAB inhibitor counter-screen; shares compounds with AddAB inh; absorbance (AddAB counterscreen); inhibition, % at 11.9 µM; 880 compounds, 35% hits; AID 488956; in the data active means inhibition above about 25%
# RecBCD conf: growth loss of phage-infected V66 E. coli, RecBCD confirmation screen. shares compounds with phage Ecoli inh. E. coli V66 + T4 2- phage, growth OD. inhibition, % at 11.9 µM. 890 compounds, 45% hits. AID 651982;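 active means mean inhibition over triplicates exceeding the hit threshold derived in the original primary screen, cut at about 11% in these data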
# Ecoli viability: inhibits E. coli viability, flagging RecBCD hits as nonselective. shares compounds with phage Ecoli inh. absorbance (OD) growth. inhibition, % at 11.9 µM. 890 compounds, 29% hits. AID 651983; in the data active means inhibition above about 20%;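 further: E. coli strain V66 grown with compound alone and no phage infection; 0% = bacteria with DMSO vehicle only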
# AddAB counter: growth loss of phage-infected AddAB E. coli, RecBCD counter-screen; 890 compounds, 45% hits; shares compounds with phage Ecoli inh; AID 651984; inhibition, % at 11.9 µM; E. coli expressing H. pylori AddAB + T4 phage, OD growth; gene 2 mutant T4, recBCD-deleted host;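 active means mean inhibition above the solvent-only control wells' mean plus 3 SD, cut at about 22% in these data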;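 further: higher means less bacterial growth from phage killing when AddAB is blocked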
# * hit, by the source's call; . = no result given. Only some compounds are listed: those with a hit (about 0.5% of all), similar ones and a draw of the others.
SMILES,phage Ecoli inh,E coli growth-1,Tat export inh,E coli growth-2,AddAB inh,AddAB conf,RecBCD counter,Bact viability,RecBCD conf,Ecoli viability,AddAB counter
CCN(CC)S(=O)(=O)c1cc(OC)ccc1N=Nc1ccc(O)c2ncccc12,11.5*,.,2.3,.,.,.,.,.,0.9,1.8,2.4
COc1ccc2cc(C(c3nnnn3C3CCCCC3)N3CCCCCC3)c3nnnn3c2c1 (stereo not drawn),0.5,0.2,-5.9,0.728,0.4,.,.,.,.,.,.
CCn1cc(C(=O)O)c(=O)c2cc(F)c(N3CCN(C(=S)NC(=O)c4ccccc4F)CC3)cc21,15.6*,98.9*,0.5,0.073*,98.3*,100.9*,99.3*,103.3*,100.9*,101.4*,100.8*
Cc1cc(NS(=O)(=O)c2ccc(N)cc2)no1,16.4*,10.2*,.,.,12.5*,18.1*,9.4*,23.9,7.9,2.9,26.5*
O=c1ccc2cc3c([nH]c4ccc(Br)cc43)oc-2c1O,14.0*,8.5,3.5,0.704,8.3,.,.,.,6.1,8.1,16.7
Cc1nc2ccccn2c1C(=O)NC1CCCc2ccccc21 (stereo not drawn),5.4,-1.7,-4.0,0.635,-1.3,.,.,.,.,.,.
COc1cc(CN2C[C@@H](CO)O[C@@H](n3cnc4c(N5CCN(c6ccccc6)CC5)ncnc43)C2)cc(OC)c1OC,1.5,.,.,.,.,.,.,.,.,.,.
O=C(/C=C/N1CCOCC1)c1coc2ccccc12,1.6,1.5,-1.1,.,-1.0,.,.,.,.,.,.
O=C(NNC(=O)c1ccccc1O)c1ccc(Cl)c(S(=O)(=O)N2CCc3ccccc32)c1,15.9*,14.1*,-3.8,0.666,19.1*,1.4,8.3*,-0.2,4.2,7.2,8.5
O=c1c2ccc(Cl)cc2nc(-c2cccc(C(F)(F)F)c2)n1O,11.3*,11.0*,-3.8,0.783,12.3*,3.7,7.9*,-1.3,-0.4,1.6,0.8
COc1ccc2cc(C(=O)C3CCCN(C(=O)c4snnc4C)C3)ccc2c1 (stereo not drawn),-0.9,-1.3,2.6,0.695,-3.2,.,.,.,.,.,.
CC1(C(=O)N/N=C/c2ccccc2)CC1(Br)Br (stereo not drawn),-3.4,97.4*,1.5,.,97.0*,-1.8,-0.5,-3.8,.,.,.
O=C1c2ccccc2NC(c2ccc(-c3ccc(C(F)(F)F)cc3)o2)N1O (stereo not drawn),14.9*,21.1*,-11.0,0.656,17.4*,17.1*,7.7*,5.8,7.5,7.9,12.3
O=C(N/N=C/C(Br)=C/c1ccccc1)c1ccncc1,4.2,2.6,-8.3,.,10.8,.,.,.,.,.,.
CC[C@H]1OC(=O)[C@H](C)[C@@H](O[C@H]2C[C@@](C)(OC)[C@@H](O)[C@H](C)O2)[C@H](C)[C@@H](O[C@@H]2O[C@H](C)C[C@H](N(C)C)[C@H]2O)[C@](C)(OC)C[C@@H](C)C(=O)[C@H](C)[C@@H](O)[C@]1(C)O,14.5*,17.2*,58.4*,.,21.6*,52.0*,25.0*,27.8*,29.2*,30.1*,40.4*
COc1ccc(Cl)cc1NS(=O)(=O)c1c(C)nc2sccn2c1=O,2.5,-0.5,3.6,0.751,3.4,.,.,.,.,.,.
CCCCCCSc1nc(O)c(C2OC(=O)c3c2ccc(OC)c3OC)c(=O)n1CC (stereo not drawn),-0.1,1.5,-1.0,0.672,2.9,.,.,.,.,.,.
CCCCCCCC(=O)NN=C(C)c1ccc(N)cc1,.,.,.,0.692,.,.,.,.,.,.,.
